An excerpt weighted towards active compounds, which were near 3.9% of everything screened.
Mtb FBA inh = Mtb fructose-bisphosphate aldolase inhibition. purified M. tuberculosis FBA, fluorescence read-out. inhibition, % at 1 µM. 2.3% of 360,000 active; in the data active means inhibition above about 27%;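 further: 0% = vehicle and 100% = reference inhibitor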
Target sequence (P9WQA3 whole entry, looked up): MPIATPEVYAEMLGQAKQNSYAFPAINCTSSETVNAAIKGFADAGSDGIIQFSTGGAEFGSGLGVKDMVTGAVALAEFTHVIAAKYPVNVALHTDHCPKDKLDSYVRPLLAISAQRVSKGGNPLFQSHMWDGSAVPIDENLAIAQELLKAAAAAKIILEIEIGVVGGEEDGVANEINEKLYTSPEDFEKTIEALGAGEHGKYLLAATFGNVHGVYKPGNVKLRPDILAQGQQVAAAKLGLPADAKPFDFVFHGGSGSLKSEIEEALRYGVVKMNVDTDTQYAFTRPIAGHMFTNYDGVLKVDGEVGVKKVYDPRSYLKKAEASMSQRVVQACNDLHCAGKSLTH
SARS 3CLpro inh = SARS-CoV 3CLpro protease inhibition; 0.14% of 290,000 active; recombinant SARS-CoV 3CLpro, quenched FRET peptide cleavage; inhibition, % at 6 µM; in the data active means inhibition above about 12%
GDH-TPI counter = counter-screen for M. tuberculosis FBA inhibitors: GDH-TPI coupled enzymes; inhibition, % at 4.8 µM; 1.2% of 360,000 active; GDH-TPI coupled enzyme counterscreen, NADH absorbance; in the data active means inhibition above about 30%;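 further: 0% = DMSO wells and 100% = wells lacking the enzyme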
Vc quorum ag = induces V. cholerae light production without autoinducers. 0.16% of 350,000 active. V. cholerae BH1578 lux reporter, luminescence, 6 h. AID 588436. activation, % at 18.7 µM; in the data active means activation mostly above about 9.7%, no sharp cut-off
PrPC surface inh = inhibitors of human cell surface prion protein PrPC; 0.43% of 370,000 active; AID 720596; inhibition, % at 13.8 µM; P04156; TR-FRET read-out; in the data active means inhibition above about 24%; further: 0% = median of the test wells and 100% = reference compound wells
Numbers without * were called inactive; i = inactive; · = no result shown; + = active, no number.

SMILES | Mtb FBA inh | SARS 3CLpro inh | GDH-TPI counter | Vc quorum ag | PrPC surface inh
CCOc1ccc(-c2cncc3nccn23)cc1 | + | · | 6 | i | -18
Nc1nc(NCCCN2CCOCC2)nc(Nc2ccc(F)cc2)c1[N+](=O)[O-] | -3 | -4 | 19 | 0 | -16
Cc1ccccc1OCCC(=O)Nc1ccc(S(=O)(=O)N2CCCC2)cc1 | 0 | · | 1 | i | -4
COc1ccc(/C=C/c2ccc3ccccc3[n+]2C)cc1OC | -7 | -1 | 21 | -1 | ·
CCOc1ccc(N2C(=O)C3C(c4ccccc4)=NN(c4ccccc4)C3C2=O)cc1 (stereo unspecified) | 7 | -1 | 4 | 0 | -7
Cc1nc2cc(NS(=O)(=O)c3ccccc3F)ccc2s1 | -5 | -1 | 11 | 0 | -2
Oc1ccccc1C1=Nc2ncnn2C(c2ccccc2)C1 (stereo unspecified) | 3 | -1 | 35* | -2 | -4
CCSc1nc(-c2ccco2)ccc1C#N | 2 | 11 | 11 | 0 | 1
CC(C)C(=O)NC(=S)Nc1c(Cl)ccc2nsnc12 | -1 | 2 | 18 | -1 | -21
Cc1ccc(NC(=O)CCNS(=O)(=O)c2cccc3nsnc23)cc1F | -1 | -1 | -10 | 0 | -25
COc1ccc(/C=N/Nc2cc(OC)ncn2)cc1 | -2 | 0 | 31* | 0 | 0
CCNC(=O)C1(C)CCN(C(=O)c2ccccc2C(F)(F)F)C1 (stereo unspecified) | -1 | · | 4 | -1 | -1
N#Cc1nc(-c2cccs2)oc1NCCc1ccccc1 | + | 6 | 15 | -5 | 10
Cc1ccc2cc3cc(C(=O)NCCCN4CCCC4=O)oc3nc2c1 | 156* | -6 | 22 | i | -38
CN(C)C(=O)COc1ccc2cc(-c3ccccc3)c(=O)oc2c1 | + | -7 | 53* | 0 | -9
COc1cccc(CNC(=O)CN2CCCc3ccccc32)c1 | · | · | · | · | -6
CCOC(=O)C1=C(C)NC(SC(C)=O)=NC1c1ccc(OC(C)=O)c(OC)c1 (stereo unspecified) | 4 | 3 | 36* | -1 | -11
Cc1cc(NC(=O)CSc2nc(-c3ccco3)cc(C(F)(F)F)n2)no1 | 4 | 1 | 24 | 0 | 11
N#Cc1nc(-c2ccc(OCc3ccc(Cl)cc3)cc2)oc1N1CCC(C(N)=O)CC1 | 9 | 1 | 1 | 5 | 5
NC(=O)c1c(NC(=O)COC(=O)c2ccc(S(=O)(=O)Nc3ccccc3)cc2)sc2c1CCCC2 | 5 | 1 | 4 | -1 | -9
Cc1csc2ncc(C(=O)Nc3ccccc3F)c(=O)n12 | -2 | · | 31* | 0 | 5
C=CCn1c(NS(=O)(=O)c2ccccc2)c(S(=O)(=O)c2ccc(C)cc2)c2nc3ccccc3nc21 | 14 | 7 | 8 | -1 | -8
COc1ccccc1CNC(=O)C1CCCN(S(=O)(=O)c2c(C)[nH]c(=O)[nH]c2=O)C1 (stereo unspecified) | 65* | 2 | 5 | i | -8
O=C(Nc1nnc(SCc2ccc(Cl)cc2)s1)c1ccco1 | -2 | 0 | 32* | -2 | -3
CC(=O)c1ccc(NC(=O)C2=CC(c3ccco3)=NS(=O)(=O)N2C)cc1 | 2 | -2 | 31* | 0 | -38
SMILES | Mtb FBA inh | SARS 3CLpro inh | GDH-TPI counter | Vc quorum ag | PrPC surface inh
COCCNC(=O)c1c(N)n(CCC(C)C)c2nc3ccccc3nc12 | 121* | 3 | 6 | 0 | -5
C/C(=N\Nc1nc2ccccc2[nH]1)c1cc2ccccc2o1 | 4 | 2 | 33* | -2 | -1
COC(=O)C1C=C2c3cccc4[nH]cc(c34)CC2N(C)C1 (stereo unspecified) | · | -7 | · | · | ·
COC(=O)COc1c(/C=C\c2nc(O)c([N+](=O)[O-])c(=O)[nH]2)cccc1OC | -3 | -1 | 32* | 1 | -9
Cc1cccc(S(=O)(=O)NC(=O)C2(C)CCN2C(=O)c2sccc2C)c1 (stereo unspecified) | 2 | · | 3 | 0 | -7
CC1(C(=O)Nc2ccccc2Br)CCN1C(=O)Cc1ccccc1Cl (stereo unspecified) | -3 | · | -1 | 0 | -5
O=C(Nc1nc2ccccc2n1CCOc1ccccc1)c1ccco1 | 3 | -2 | 34* | i | 3
Cc1ccc2nc(-c3ccc(CN4CCC5(CC4)CNc4ccccc45)cc3)c(-c3ccccc3)nc2c1 | · | · | · | · | 6
CCOc1cc(-c2nc3ccccc3s2)ccc1O | + | 0 | 28 | i | -3

From PubChem
